Measured values published in PubChem BioAssay (EPA / NIEHS).
Inconclusive results are not listed. Active and inactive are the calls of the source. How the source made its calls, unless noted: active means hit-call score of the fitted dose curve at least 0.9, where 1 is the maximum; inconclusive means response in the unintended direction; inactive means score below 0.9.

How the values were obtained:
[1] = ATG_M_61_CIS: Attagene CIS-FACTORIAL HepG2 Assay for M61 Transcription Factor (Internal Marker) (AID 2282937; active means hit-call score of the fitted dose curve at least 0.9, where 1 is the maximum; inactive means score below 0.9); details: HepG2 Attagene CIS-FACTORIAL M61 internal marker reporter; actives raise or lower the signal
In short: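 Human liver HepG2, transient MRTU transfection (cis promoter elements), 24 h compound. Total RNA → oligo(dT) RT → PCR → FAM label → HpaI → CE. Internal background marker; bidirectional fitting, DMSO = baseline.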

[2] = target: Hepatocyte nuclear factor 6 (Homo sapiens) (UniProt Q9UBC0); test: ATG_HNF6_CIS: Attagene CIS-FACTORIAL HepG2 Assay for human Hepatocyte Nuclear Factor 6 (HNF6) (AID 2282952; active means hit-call score of the fitted dose curve at least 0.9, where 1 is the maximum; inactive means score below 0.9); details: HepG2 Attagene cis-factorial HNF6 reporter transcription; actives raise or lower the signal
Sequence of Hepatocyte nuclear factor 6 (Homo sapiens) (Q9UBC0 whole entry, looked up, the tested form may be a part): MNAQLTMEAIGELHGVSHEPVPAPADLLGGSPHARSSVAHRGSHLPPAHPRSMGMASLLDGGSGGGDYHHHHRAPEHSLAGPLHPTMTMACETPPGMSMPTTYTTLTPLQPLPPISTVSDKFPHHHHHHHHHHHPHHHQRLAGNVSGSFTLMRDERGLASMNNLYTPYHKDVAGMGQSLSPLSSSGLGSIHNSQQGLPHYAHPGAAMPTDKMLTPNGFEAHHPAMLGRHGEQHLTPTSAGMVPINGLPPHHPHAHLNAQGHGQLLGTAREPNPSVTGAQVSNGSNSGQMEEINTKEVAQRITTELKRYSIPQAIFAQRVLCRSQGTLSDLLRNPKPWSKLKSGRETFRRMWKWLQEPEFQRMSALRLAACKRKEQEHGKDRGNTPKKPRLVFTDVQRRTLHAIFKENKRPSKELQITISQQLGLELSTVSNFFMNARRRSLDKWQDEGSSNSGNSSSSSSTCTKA
In short: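 Reporter mRNA induction or loss in HepG2 after 24 h exposure; transient cis-MRTU transfection; fragments quantified by capillary electrophoresis; bidirectional analysis, DMSO as negative control.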

[3] = target: Paired box protein Pax-6 (Homo sapiens) (UniProt P26367); test: ATG_Pax6_CIS: Attagene CIS-FACTORIAL HepG2 Assay for human Paired Box 6 (PAX6) (AID 2282956; active means hit-call score of the fitted dose curve at least 0.9, where 1 is the maximum; inactive means score below 0.9); details: HepG2 CIS-FACTORIAL PAX6 reporter transcription, RNA readout; actives raise or lower the signal
Sequence of Paired box protein Pax-6 (Homo sapiens) (P26367 whole entry, looked up): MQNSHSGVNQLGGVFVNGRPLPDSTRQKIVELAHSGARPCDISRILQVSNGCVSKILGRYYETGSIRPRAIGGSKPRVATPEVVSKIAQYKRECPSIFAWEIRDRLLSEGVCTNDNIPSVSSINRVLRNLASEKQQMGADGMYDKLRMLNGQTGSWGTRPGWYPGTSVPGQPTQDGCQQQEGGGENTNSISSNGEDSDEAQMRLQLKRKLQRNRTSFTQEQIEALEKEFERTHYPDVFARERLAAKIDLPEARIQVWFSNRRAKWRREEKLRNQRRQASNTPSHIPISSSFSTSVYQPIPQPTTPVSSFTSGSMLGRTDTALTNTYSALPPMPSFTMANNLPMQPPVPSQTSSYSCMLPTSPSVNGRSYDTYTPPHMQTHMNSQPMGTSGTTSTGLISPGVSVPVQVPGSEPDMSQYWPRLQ
In short: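 HepG2 cells transiently transfected with cis-promoter-driven multiplexed reporter units sensing endogenous transcription factor activity; 24 h chemical exposure. Reporter mRNA quantified by RT-PCR, 6-FAM labelling, HpaI digestion and capillary electrophoresis; bidirectional fit versus DMSO baseline.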

[4] = ATG_RORE_CIS: Attagene CIS-FACTORIAL HepG2 Assay for human RAR-related Orphan Receptor Element (RORE) (AID 2282959; active means hit-call score of the fitted dose curve at least 0.9, where 1 is the maximum; inactive means score below 0.9); details: HepG2 Attagene cis-factorial RORE reporter, mRNA; actives raise or lower the signal
In short: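 Transient MRTU transfection of human HepG2 liver cells (FuGene 6); 24 h compound exposure; TriZol RNA, oligo(dT) RT, PCR, FAM labeling, HpaI cut, CE fragment analysis. DMSO = negative control/baseline.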

[5] = target: Hepatocyte nuclear factor 4-alpha (Homo sapiens) (UniProt P41235); test: ATG_HNF4a_TRANS: Attagene TRANS-FACTORIAL HepG2 Assay for human Hepatocyte Nuclear Factor 4 alpha (HNF4a) (AID 2282982); details: HepG2 HNF4a transactivation reporter, mRNA readout
Sequence of Hepatocyte nuclear factor 4-alpha (Homo sapiens) (P41235 whole entry, looked up, the tested form may be a part): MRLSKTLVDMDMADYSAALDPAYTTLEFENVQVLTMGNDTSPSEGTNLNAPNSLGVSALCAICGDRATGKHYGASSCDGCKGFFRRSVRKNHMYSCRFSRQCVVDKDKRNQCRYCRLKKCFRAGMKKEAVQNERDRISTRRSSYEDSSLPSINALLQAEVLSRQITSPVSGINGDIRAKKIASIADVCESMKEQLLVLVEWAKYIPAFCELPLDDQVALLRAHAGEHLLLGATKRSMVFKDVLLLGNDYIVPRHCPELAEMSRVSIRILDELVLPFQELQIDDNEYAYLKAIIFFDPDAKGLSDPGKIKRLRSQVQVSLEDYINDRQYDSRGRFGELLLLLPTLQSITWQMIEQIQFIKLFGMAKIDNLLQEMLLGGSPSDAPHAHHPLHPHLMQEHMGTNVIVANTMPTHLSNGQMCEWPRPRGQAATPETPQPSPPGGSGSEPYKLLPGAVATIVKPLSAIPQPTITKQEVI
In short: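 HepG2 cells transiently transfected with multiplexed GAL4-UAS reporter units responsive to chimeric NR-GAL4 proteins; compound exposure 24 h. Reporter mRNA quantified by RT-PCR, 6-FAM labelling, HpaI digestion and capillary electrophoresis; gain of signal versus DMSO baseline.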

[6] = ATG_NF_kB_CIS: Attagene CIS-FACTORIAL HepG2 Assay for human Nuclear Factor Kappa B (NF-kB) (AID 2282991; active means hit-call score of the fitted dose curve at least 0.9, where 1 is the maximum; inactive means score below 0.9); details: HepG2 Attagene cis-factorial NF-kB reporter mRNA; actives raise or lower the signal
In short: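 Transient MRTU transfection of human HepG2 liver cells → 24 h chemical exposure → total RNA, oligo(dT) RT → PCR, 6-FAM primer extension, HpaI digest 2 h 37 C → CE fragment analysis. Bidirectional fitting, DMSO negative control.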

[7] = target: human Peroxisome Proliferator-activated Receptor alpha (PPARa), PPARA (gene 5465) (UniProt Q07869); test: ATG_PPARa_TRANS: Attagene TRANS-FACTORIAL HepG2 Assay for human Peroxisome Proliferator-activated Receptor alpha (PPARa) (AID 2283001)
Sequence of human Peroxisome Proliferator-activated Receptor alpha (PPARa), PPARA (gene 5465) (Q07869 whole entry, looked up, the tested form may be a part): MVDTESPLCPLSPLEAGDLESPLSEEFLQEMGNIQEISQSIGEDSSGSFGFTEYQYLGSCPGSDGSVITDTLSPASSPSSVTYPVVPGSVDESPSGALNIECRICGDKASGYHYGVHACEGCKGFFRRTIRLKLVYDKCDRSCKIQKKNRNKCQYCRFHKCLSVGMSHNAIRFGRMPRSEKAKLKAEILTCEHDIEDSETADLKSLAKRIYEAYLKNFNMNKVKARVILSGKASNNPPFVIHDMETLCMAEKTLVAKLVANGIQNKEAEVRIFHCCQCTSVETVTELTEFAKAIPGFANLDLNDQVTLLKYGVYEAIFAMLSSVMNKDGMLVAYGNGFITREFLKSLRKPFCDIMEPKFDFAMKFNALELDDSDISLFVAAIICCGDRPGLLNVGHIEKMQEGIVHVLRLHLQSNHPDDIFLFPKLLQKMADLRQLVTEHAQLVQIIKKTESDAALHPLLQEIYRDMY
In short: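 HepG2 cells transiently transfected with multiplexed GAL4-UAS reporter units and chimeric NR-Gal4 constructs were dosed for 24 h. Reporter mRNA was measured by RT-PCR with fluorescent labelling and capillary electrophoresis; gain of signal fitted against DMSO.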

[8] = target: Peroxisome proliferator-activated receptor gamma (Homo sapiens) (UniProt P37231); test: ATG_PPARg_TRANS: Attagene TRANS-FACTORIAL HepG2 Assay for human Peroxisome Proliferator-activated Receptor-gamma (PPARg) (AID 2283007)
Sequence of Peroxisome proliferator-activated receptor gamma (Homo sapiens) (P37231 whole entry, looked up, the tested form may be a part): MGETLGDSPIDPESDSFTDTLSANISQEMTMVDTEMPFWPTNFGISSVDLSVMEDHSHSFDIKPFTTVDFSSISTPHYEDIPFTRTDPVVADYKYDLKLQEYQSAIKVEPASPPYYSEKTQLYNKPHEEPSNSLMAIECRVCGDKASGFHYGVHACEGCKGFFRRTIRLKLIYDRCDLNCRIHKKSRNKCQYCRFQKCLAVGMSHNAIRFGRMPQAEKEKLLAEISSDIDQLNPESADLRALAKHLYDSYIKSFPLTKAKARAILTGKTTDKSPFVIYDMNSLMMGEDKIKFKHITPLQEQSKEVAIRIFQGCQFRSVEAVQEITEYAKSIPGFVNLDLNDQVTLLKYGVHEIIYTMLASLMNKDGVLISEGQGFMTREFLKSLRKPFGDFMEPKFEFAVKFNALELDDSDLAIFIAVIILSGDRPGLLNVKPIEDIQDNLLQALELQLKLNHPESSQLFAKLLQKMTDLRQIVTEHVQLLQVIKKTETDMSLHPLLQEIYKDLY
In short: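 Transient transfection of HepG2 with GAL4-UAS-driven reporter units; chemical dosing 24 h; total RNA → oligo(dT) RT → PCR with reporter primers → 6-FAM primer extension → HpaI digest 2 h 37 C → capillary electrophoresis. Positive direction vs DMSO.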

[9] = target: Nuclear receptor subfamily 1 group I member 2 (Homo sapiens) (UniProt O75469); test: ATG_PXR_TRANS: Attagene TRANS-FACTORIAL HepG2 Assay for human Pregnane X Receptor (PXR) (AID 2283008)
Sequence of Nuclear receptor subfamily 1 group I member 2 (Homo sapiens) (O75469 whole entry, looked up, the tested form may be a part): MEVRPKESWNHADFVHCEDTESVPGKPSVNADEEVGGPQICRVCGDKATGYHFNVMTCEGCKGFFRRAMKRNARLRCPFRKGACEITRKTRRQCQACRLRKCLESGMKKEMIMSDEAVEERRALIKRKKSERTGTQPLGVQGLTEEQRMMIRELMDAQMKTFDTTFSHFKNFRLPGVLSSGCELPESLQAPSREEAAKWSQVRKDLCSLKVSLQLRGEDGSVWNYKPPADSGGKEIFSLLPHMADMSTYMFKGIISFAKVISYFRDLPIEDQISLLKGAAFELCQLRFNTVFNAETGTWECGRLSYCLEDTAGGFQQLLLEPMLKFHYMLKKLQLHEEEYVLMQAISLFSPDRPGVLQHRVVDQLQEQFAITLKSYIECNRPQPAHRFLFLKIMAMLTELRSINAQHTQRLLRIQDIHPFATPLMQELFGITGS
In short: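 HepG2 cells transiently transfected with GAL4-UAS reporter units and PXR-Gal4 chimera, exposed 24 h. Reporter mRNA quantified by RT-PCR, fluorescent labelling, HpaI digestion and capillary electrophoresis; gain of signal vs DMSO.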

[10] = target: human Retinoid X Receptor beta (RXRb), RXRB (gene 6257) (UniProt P28702); test: ATG_RXRb_TRANS: Attagene TRANS-FACTORIAL HepG2 Assay for human Retinoid X Receptor beta (RXRb) (AID 2283013)
Sequence of human Retinoid X Receptor beta (RXRb), RXRB (gene 6257) (P28702 whole entry, looked up): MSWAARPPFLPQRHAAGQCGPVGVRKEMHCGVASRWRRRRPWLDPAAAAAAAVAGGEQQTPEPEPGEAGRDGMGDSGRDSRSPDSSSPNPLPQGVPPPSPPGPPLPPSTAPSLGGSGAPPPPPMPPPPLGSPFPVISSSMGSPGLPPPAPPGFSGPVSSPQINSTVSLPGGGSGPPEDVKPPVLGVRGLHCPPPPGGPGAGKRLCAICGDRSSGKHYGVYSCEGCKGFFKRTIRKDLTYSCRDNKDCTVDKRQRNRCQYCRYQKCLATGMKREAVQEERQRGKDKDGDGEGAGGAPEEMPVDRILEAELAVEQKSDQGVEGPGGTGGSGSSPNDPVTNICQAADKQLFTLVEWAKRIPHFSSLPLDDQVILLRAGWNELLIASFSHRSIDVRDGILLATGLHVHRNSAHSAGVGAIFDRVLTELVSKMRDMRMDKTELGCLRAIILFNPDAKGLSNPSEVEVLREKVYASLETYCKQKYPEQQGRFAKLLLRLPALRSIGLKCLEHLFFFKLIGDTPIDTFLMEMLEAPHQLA
In short: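 Multiplexed TRANS reporter assay in HepG2; 24 h dosing; reporter mRNA by RT-PCR/CE fluorescence; gain-of-signal relative to DMSO.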

[11] = target: Cellular tumor antigen p53 (Homo sapiens) (UniProt P04637); test: TOX21_p53_BLA_p2_ratio: Tox21 HCT-116 p53 Agonism Beta-lactamase Assay, Ratio, Phase 2 (AID 2283592)
Sequence of Cellular tumor antigen p53 (Homo sapiens) (P04637 whole entry, looked up): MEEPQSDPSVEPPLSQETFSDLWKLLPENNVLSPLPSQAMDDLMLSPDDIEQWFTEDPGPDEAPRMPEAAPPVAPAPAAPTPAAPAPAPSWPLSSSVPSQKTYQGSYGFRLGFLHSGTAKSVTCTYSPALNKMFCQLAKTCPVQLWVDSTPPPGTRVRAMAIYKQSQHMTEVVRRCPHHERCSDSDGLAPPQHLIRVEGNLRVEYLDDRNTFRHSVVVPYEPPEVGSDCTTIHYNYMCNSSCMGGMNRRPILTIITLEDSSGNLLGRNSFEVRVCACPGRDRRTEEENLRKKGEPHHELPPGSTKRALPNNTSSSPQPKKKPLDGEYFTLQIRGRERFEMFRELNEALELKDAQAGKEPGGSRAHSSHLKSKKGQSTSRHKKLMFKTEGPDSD
In short: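 An inducible beta-lactamase reporter in HCT116 cells signals p53 pathway activation. After 16 h chemical exposure at 37C, cells load CCF4-AM substrate for 2 h at room temperature; activity is the cleaved/uncleaved emission ratio relative to DMSO.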

[12] = target: Cellular tumor antigen p53 (Homo sapiens) (UniProt P04637); test: TOX21_p53_BLA_p3_ratio: Tox21 HCT-116 p53 Agonism Beta-lactamase Assay, Ratio, Phase 3 (AID 2283596)
In short: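 HCT116 p53-bla cells (4000/well) given compound in DMSO (217-fold dilution) after 5 h, incubated 16 h at 37C. CCF4-AM substrate 2 h at room temperature; 460/530 nm emission ratio, gain fitted against DMSO.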

[13] = target: Cellular tumor antigen p53 (Homo sapiens) (UniProt P04637); test: TOX21_p53_BLA_p5_ratio: Tox21 HCT-116 p53 Agonism Beta-lactamase Assay, Ratio, Phase 5 (AID 2283599)
In short: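 HCT-116 cells carrying a p53-inducible beta-lactamase reporter were seeded at 4000 cells/well and dosed after 5 h with compound in DMSO (217-fold dilution). After 16 h at 37C, CCF4-AM substrate was added for 2 h, and the 460/530 nm emission ratio was scored as gain-of-signal versus DMSO.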

[14] = TOX21_p53_BLA_p5_viability: Viability Assessment in the Tox21 HCT-116 p53 Agonism Beta-lactamase Assay, Phase 5 (AID 2283600)
In short: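 Counter-readout for cytotoxicity: ATP-dependent luminescence from CellTiter-Glo, read in the beta-lactamase wells after 30 min at RT, following a 16 h compound exposure at 37C.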

[15] = target: Cellular tumor antigen p53 (Homo sapiens) (UniProt P04637); test: TOX21_p53_BLA_p4_ratio: Tox21 HCT-116 p53 Agonism Beta-lactamase Assay, Ratio, Phase 4 (AID 2283601)
In short: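 HCT116 cells carrying an inducible beta-lactamase reporter were plated at 4000 cells/well, rested 5 h, then exposed to compounds in DMSO (217-fold dilution) for 16 h at 37C. CCF4-AM substrate was loaded 2 h at room temperature; 460/530 nm emission ratio scored gain-of-signal versus DMSO.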

[16] = ATG_GRE_CIS: Attagene CIS-FACTORIAL HepG2 Assay for human Glucocorticoid Response Elements (GRE) (AID 2282947; active means hit-call score of the fitted dose curve at least 0.9, where 1 is the maximum; inactive means score below 0.9); details: HepG2 GRE cis-reporter, Attagene multiplex mRNA; actives raise or lower the signal
In short: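 HepG2 cells transiently transfected with multiple cis-promoter reporter units measure endogenous TF activity; 24 h compound exposure. Reporter mRNA quantified by RT-PCR, FAM labelling, HpaI digestion and capillary electrophoresis; bidirectional fit vs DMSO baseline.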

[17] = ATG_MRE_CIS: Attagene CIS-FACTORIAL HepG2 Assay for human Metal Responsive Element (MRE) (AID 2282954; active means hit-call score of the fitted dose curve at least 0.9, where 1 is the maximum; inactive means score below 0.9); details: HepG2 MRE cis-reporter transcription, Attagene multiplex; actives raise or lower the signal
In short: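 HepG2 cells transiently transfected with multiple cis-element reporter units measure endogenous MTF1-driven transcription. After 24 h compound exposure, reporter mRNA is quantified by RT-PCR with 6-FAM labelling, HpaI digestion and capillary electrophoresis; bidirectional fits versus DMSO.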

[18] = ATG_PBREM_CIS: Attagene CIS-FACTORIAL HepG2 Assay for human Phenobarbital-responsive Enhancer Module (PBREM) (AID 2282955; active means hit-call score of the fitted dose curve at least 0.9, where 1 is the maximum; inactive means score below 0.9); details: HepG2 PBREM cis-reporter, Attagene multiplexed transcription; actives raise or lower the signal
In short: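 Endogenous transcription factors in human liver HepG2 cells drive a PBREM cis-element reporter, whose transcript level after 24 h treatment is quantified by RT-PCR with capillary electrophoresis; activity fitted in both directions against DMSO.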

[19] = target: Myc proto-oncogene protein (Homo sapiens) (UniProt P01106); test: ATG_Myc_CIS: Attagene CIS-FACTORIAL HepG2 Assay for human Myelocytomatosis (Myc) Proto-Oncogene Transcription Factor (AID 2282990; active means hit-call score of the fitted dose curve at least 0.9, where 1 is the maximum; inactive means score below 0.9); details: HepG2, Attagene cis-reporter transcription factor activity; actives raise or lower the signal
Sequence of Myc proto-oncogene protein (Homo sapiens) (P01106 whole entry, looked up): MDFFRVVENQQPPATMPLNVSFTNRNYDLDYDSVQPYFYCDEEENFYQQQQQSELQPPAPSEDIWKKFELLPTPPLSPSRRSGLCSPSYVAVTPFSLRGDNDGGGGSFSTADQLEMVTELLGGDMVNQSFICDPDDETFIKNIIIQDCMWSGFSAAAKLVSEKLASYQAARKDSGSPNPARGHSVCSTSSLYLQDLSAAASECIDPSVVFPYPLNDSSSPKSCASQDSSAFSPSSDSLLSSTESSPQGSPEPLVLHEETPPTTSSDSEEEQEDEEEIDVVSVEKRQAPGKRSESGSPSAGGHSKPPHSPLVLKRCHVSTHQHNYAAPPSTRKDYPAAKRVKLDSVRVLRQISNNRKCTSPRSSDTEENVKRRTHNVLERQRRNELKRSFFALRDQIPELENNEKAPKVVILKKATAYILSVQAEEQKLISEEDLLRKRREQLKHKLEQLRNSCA
In short: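 DMSO-normalised, bidirectionally fitted reporter mRNA signal. HepG2 cells transfected with cis reporter constructs, treated 24 h; transcripts detected by RT-PCR, 6-FAM primer extension and CE.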

[20] = ATG_M_06_TRANS: Attagene TRANS-FACTORIAL HepG2 Assay for M06 Transcription Factor (Internal Marker) (AID 2282983); details: HepG2 Attagene TRANS M06 internal marker reporter
In short: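 Measured by capillary electrophoresis of fluorescently labelled RT-PCR products, this endpoint reflects reporter mRNA in HepG2 cells harbouring exogenous NR-GAL4 reporter constructs after 24 h exposure, with DMSO as baseline.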

Measured: AC50

CCCOC(=O)c1ccccc1C(=O)OCCC
active: [8] 86.3 µM | [9] 70.3 µM | [10] 76.1 µM
not listed: [16] | [17] | [18] | [19] | [20]
inactive: all other assays above

O=P1(NCCCl)OCCCN1CCCl (stereo unspecified)
not listed: [2] | [10] | [11] | [12] | [13] | [14] | [15] | [20]
inactive: all other assays above

O=C(O)COc1ccccc1
not listed: [3] | [4] | [5] | [10]
inactive: all other assays above

O=c1[nH]c(Cl)c(Cl)cc1Cl
active: [8] 14.2 µM
not listed: [3] | [5] | [6] | [16] | [20]
inactive: all other assays above

COC(C)(C)CCC[C@H](C)C/C=C/C(C)=C/C(=O)OC(C)C
active: [3] 100 µM | [8] 7.82 µM | [9] 16.3 µM
not listed: [5] | [16] | [17]
inactive: all other assays above

C[N+](=O)[O-]
not listed: [2] | [9] | [10] | [11] | [12] | [13] | [17] | [18]
inactive: all other assays above

CCCCOC(=O)CCC(=O)OCCCC
inactive: [1] | [17] | [18] | [3] | [4] | [20] | [19] | [7] | [10] | [13] | [15]

COc1ncc(F)c2nc(S(=O)(=O)Nc3c(F)cccc3F)nn12
inactive: [1] | [16] | [17] | [18] | [3] | [4] | [5] | [19] | [6] | [9]

CC1(C)C(=O)NC(=O)NC1=O
not listed: [2] | [4] | [7] | [12] | [15] | [20]
inactive: all other assays above

Cc1ccccc1CCl
not listed: [2] | [3] | [5] | [15] | [17] | [19]
inactive: all other assays above
